Hits are enriched below; roughly 11% of the tested compounds scored in any of these assays.
NIH3T3 tox: NIH 3T3 cell cytotoxicity; NIH 3T3 viability, CellTiter-Glo ATP luminescence, 48-72 h; Potency, µM (top dose mostly 96.7 µM), for the others: top-dose activity change, negative = cytotoxicity, hits mostly inhibitors; 4.3% of 94,000 active; AID 1345082; further: nearly all actives have a fitted effect of over 55% in size
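NIH 3T3 cells at 400 cells/well received 23 nL of compound by pintool and were incubated 48 or 72 h at 37 °C. Viability was read as ATP-coupled CellTiter-Glo luminescence.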
NPR1 antag: antagonists of human natriuretic peptide receptor Npr1; HEK293 hNpr1 GloSensor cGMP, ANP-stimulated luminescence; Potency, µM (top dose mostly 46.3 µM), for the others: top-dose activity change, negative = inhibition, usual class: inhibitors; 1.6% of 76,000 active; AID 1347048; calls by dose curve; further: nearly all actives have a fitted effect of over 60% in size
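Compound pre-incubated 30 min at room temperature on GloSensor-loaded HEK293 cells stably carrying hNpr1 and the pGS-40F cGMP biosensor. Stimulation uses hNppA at 0.1 nM final; luminescence is taken at baseline and 20 min post-agonist.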
FLuc inh: inhibitors of firefly (Photinus pyralis) luciferase | P08659 | purified P. pyralis luciferase, luminescence, biochemical | Potency, µM (series often up to 115 µM), most hits filed as inhibitors | 2.5% of 76,000 active | AID 1347043; further: nearly all actives have a fitted effect of over 65% in size
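Purified P. pyralis luciferase (10nM final) in 50mM Tris acetate pH 7.5, 10mM Mg acetate, 0.01% Tween-20, 0.05% BSA with 10uM D-luciferin and 10uM ATP. Compounds titrated qHTS. Luminescence imaged on CCD.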
HEK293 tox: kills HEK 293 cells. HEK 293 viability, ATP luminescence (CellTiter-Glo), 48-72 h. Potency, µM (highest dose often 115 µM), for the others: at the highest dose activity change, negative = cytotoxicity, usual class: inhibitors. 6.6% of 94,000 active; further: nearly all actives have a fitted effect of over 60% in size
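HEK 293 cells seeded at 250 cells/well were exposed to compound for 48 or 72 hr at 37 degree Celsius. Viability taken as ATP content by CellTiter-Glo luminescence.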
An asterisk follows results filed as active; i = inactive; ? = inconclusive; · = no result given; [ ] = dose if it differs, or a comment. Unless noted, the call rests on the fitted dose curve; in most records, active means well fitted curve in the direction sought with a large enough effect; inconclusive means small, poorly fitted or top-dose-only effect, or another doubt; inactive means no such curve, though single readings can be large; an effect the other way counts as inactive or inconclusive. On the % scale 0 is the no-effect control and ±100 the full control effect; potency means the concentration at half of the fitted maximal effect.

SMILES | NIH3T3 tox | NPR1 antag | FLuc inh | HEK293 tox
CCCOc1cccc(-c2cc3c(cc2OC)C(CO)CC(C)(C)CO3)c1 (centres undefined) | 31.6µM* | · | · | 35.5µM*
COc1ccc(-c2cc(N3CCCN(C(=O)c4ccc(Br)cc4)CC3)n[nH]2)cc1 | ? | -5.6% | i | ?
CC(=O)N1CCC(C(=O)N2CCCC2c2nc3ccncc3[nH]2)CC1 (centres undefined) | 4.6% | · | · | i
COc1ccc(-c2noc([C@@H]3Cc4nc[nH]c4CN3Cc3ccc(CO)o3)n2)cc1 | -25.1%[138 µM] | -4.7%[70.6 µM] | 39.8µM* | -24.5%[172 µM]
Cc1ccc(CC2CCOC3(CCN(C(=O)c4cccs4)CC3)C2)cc1 (centres undefined) | ? | ? | i | 44.7µM*
CC(C)CNC(=O)c1coc(COc2ccc3c(c2)C(c2cccc(F)c2)N(C(=O)C2CC2)CC3)n1 (centres undefined) | 12.6µM* | ? | i | 14.1µM*
COCCNC(=O)C1(C)CN(Cc2ccccc2)Cc2ccc(Nc3ccccc3)nc21 (centres undefined) | ? | -1.6%[70.6 µM] | i | ?
O=C(CN1C(=O)NC2(CCS(=O)(=O)CC2)C1=O)Nc1ccc2c(c1)OCCO2 | i | -4.9% | 35.5µM* | 1.3%
Cc1cc(CN2CCn3c(nn(-c4ccc(C(F)(F)F)cc4)c3=O)C2)no1 | ? | · | · | 89.1µM*
O=C(c1ccoc1)N1CCCN(CCc2ccccc2)c2ccccc21 | ? | -4.9% | i | ?
COc1ccc(-c2cccc(C(=O)N3CCC(NC(=O)c4c(C)noc4C)CC3)c2)nn1 | -25.6% | · | · | -17.1%
COc1cccc(-c2cc(C(=O)NCc3c(C)cc(C)[nH]c3=O)c3c(c2)N(C(C)C)CCO3)c1OC | ? | 0.7% | i | 79.4µM*
COc1ccc(-c2cccc(C(=O)N3CCN(C(=O)Cc4ccc(F)cc4)CC3)c2)nn1 | -23.2% | · | · | -26.9%
CN(c1ccccc1)c1ccc2nnc(-c3cc(C(=O)Nc4ccccn4)ccn3)n2n1 | ? | 2.8%[70.6 µM] | i | 56.2µM*
CN(C)c1ccc(-c2nnc([C@H]3CCN(C(=O)c4ccccn4)C3)o2)cc1 | -12.4%[174 µM] | -15.0%[70.6 µM] | 20µM* | ?
COc1cccc(C(=O)N2CCC(n3cc(-c4nc(-c5ccccc5)no4)nn3)CC2)c1 | ? | ? | ? | 44.7µM*
COc1ccc(-n2c(=O)c(C(=O)NCC(F)F)nc3cccnc32)cc1 | -14.1% | · | · | 3.6%
COc1ccc(C(=O)N2CCC[C@@H]2C(=O)N2CCCC(c3nc4ccncc4[nH]3)C2)cc1 (some centres undefined) | -4.1% | · | · | i
COc1ccccc1-c1ccc2c(n1)CN(Cc1ccccc1C)C(=O)CO2 | -16.7%[138 µM] | -10.0%[70.6 µM] | i | ?
O=C1c2c(nc(COc3cc(F)cc(F)c3)n2Cc2ccccc2)NCCN1Cc1ccccc1 | 25.1µM* | -30.0% | i | 25.1µM*
COCCOc1ccc2c(n1)CCN(C(=O)CCC1CCCC1)C2 | -24.6% | 11.2µM* | ? | ?
CC1(COc2ccccc2)COc2ccc(C(=O)NCc3ccccc3)cc2N1 (centres undefined) | 50.1µM* | -22.2%[70.6 µM] | i | 63.1µM*
Cc1ccc(Nc2ccnc(N3CCCC(C(=O)NCc4cccc(F)c4)C3)n2)cc1 (centres undefined) | ? | · | · | 50.1µM*
COc1ccc(-c2noc(Nc3cc(C)cc(C)c3)n2)cc1 | ? | -10.1% | ? | ?
CC(=O)N1CCN(C(=O)c2nc3sccn3c2-c2ccc(F)cc2)CC1 | 2.6% | · | · | -6.0%
SMILES | NIH3T3 tox | NPR1 antag | FLuc inh | HEK293 tox
O=C(N[C@H]1[C@H](O)[C@H](O)C[C@@H]1c1ccc(C(F)(F)F)cc1)c1ccc2c(c1)OCCO2 | 100µM* | 0.4%[70.6 µM] | ? | ?
CN1CC(=O)N(C2CCCC2)Cc2c1ncnc2N1CCC(N2CCOCC2)CC1 | -17.6% | · | · | i
COc1cc(C)c(CN2CCCn3nc(C(=O)N4CCCC4)cc3C2)cc1C | 44.7µM* | -9.1% | i | 44.7µM*
O=C(NCC(=O)N1CCCCC1)c1ccc(-c2cnc3ccccc3c2)cc1 | ? | · | · | 44.7µM*
CO[C@H]1C(=O)N(C2CCN(C(=O)Nc3ccc4c(c3)OCCO4)CC2)[C@H]1c1ccncc1 | -11.8% | · | · | -0.6%
Cc1ccc(-c2cc(C(=O)NCc3cccc(Cl)c3)c3cnn(C)c3n2)cc1 | -23.9% | · | · | 3.1%
Cc1ccc(NC(=O)N2CCC(CCNC(=O)c3n[nH]c4ccccc34)CC2)cc1F | ? | -15.7% | ? | 79.4µM*
COCC(=O)NC[C@H]1O[C@H](Cc2cc(-c3ccc(F)cc3)on2)CC[C@@H]1O | -23.3%[174 µM] | -1.8%[70.6 µM] | i | -5.7%[172 µM]
CC(=O)N1CCC2(CC1)CN(C(=O)Cc1csc(N)n1)Cc1ccccc1O2 | i | · | · | i
CCCNC(=O)c1coc(COc2ccc3c(c2)C(c2ccc(C)cc2)N(C(=O)C2CC2)CC3)n1 (centres undefined) | ? | -8.1% | i | ?
COC(=O)c1ccc2nc(C[C@@H]3C[C@@H](C(C)C)[C@H](CNC4CCCCC4)C=C3C)[nH]c2c1 | 17.8µM* | -9.2% | i | ?
CC1(COc2ccccc2)COc2ccc(C(=O)Nc3ccc4[nH]ccc4c3)cc2N1 (centres undefined) | 35.5µM* | ? | ? | 44.7µM*
CS(=O)(=O)N1CCC2(CC1)CN(c1cccc(F)c1)C2c1ccccc1 (centres undefined) | ? | · | · | 12.6µM*
Cc1nn(-c2ccccc2)c2c1C(C)N(C1CCN(C(=O)c3ccccc3)CC1)C2=O (centres undefined) | ? | · | · | 35.5µM*
CC(C(=O)N1CCN(c2cc(-c3ccc(Cl)cc3)[nH]n2)CC1)c1ccccc1 (centres undefined) | ? | 0.0% | i | 28.2µM*
CN1CCCCCCN(C(=O)c2cccs2)[C@H]2CCC[C@H]2C1=O | 0.0% | 0.4% | i | -20.7%
c1ccc(Cc2noc(-c3nc(-c4ccc5c(c4)OCO5)no3)n2)cc1 | -9.6% | 2.8% | i | -7.8%
O=c1c2nc(-c3ccoc3)ccc2ncn1-c1ccc(F)cc1F | ? | -13.4%[70.6 µM] | i | ?
O=[S+]([O-])(NC1CCN(c2nc3ncccc3o2)C1)c1cccc(C(F)(F)F)c1 (centres undefined) | -30.0% | · | · | -11.0%
COCc1nc(C2CCCN(C(=O)COc3ccc(F)cc3)C2)no1 (centres undefined) | -16.4% | -10.0% | i | -3.1%
O=C(NCc1ccccc1)c1nc2sccn2c1-c1ccc(F)cc1 | -9.2% | · | · | i
